Compound activity as filed in PubChem.
Most compounds without a hit are left out; they make up all but 11% or so of the library.
HCV inh: inhibitors of hepatitis C virus infection. actives 3.4% (n = 340,000). Potency, µM (highest dose often 41.8 µM), actives largely listed as inhibitors. Huh7.5.1 HCVcc-Cre infection, luciferase reporter, 44 h. AID 651820
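Seed cells (1,000/well) for 4 h; treat with compound and infect with HCVcc-Cre, moi about 0.5. Incubate 44 h, then detect luciferase activity.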
Pf growth 96h: P. falciparum growth inhibition at 96 hour, primary screen for plastid delayed-death inhibitors | P. falciparum luciferase reporter growth, 96 h | Potency, µM (series often up to 28.7 µM), most hits filed as inhibitors | actives 6.9% (n = 320,000)
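Plates of compound plus infected erythrocytes (2% hematocrit, 0.05% parasitemia final) incubate 96 hours, 37 C, 5% CO2. Detection reagent added; reduced luminescence from the parasites' luciferase reporter flags inhibition.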
AMA1-RON2 inh: AMA1-RON2 (P. falciparum) interaction inhibition; AlphaScreen AMA1-biotinylated RON2 peptide binding; Potency, µM (top dose mostly 58.2 µM), actives largely listed as inhibitors; actives 0.2% (n = 360,000); note: nearly all actives have a fitted effect of over 45% in size
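AMA1 (3D7) with his tag at 25 nM final met compounds first, then biotinylated RON2 peptide at 25 nM; detection used donor plus acceptor beads, 10 µg/mL apiece, read by AlphaScreen after 30 min at room temperature.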
Pf growth 48h: P. falciparum growth inhibition at 48 hours (one generation); AID 504832; actives 5.9% (n = 310,000); Potency, µM (doses to about 28.7 µM), usual class: inhibitors; P. falciparum luciferase growth in erythrocytes, 48 h
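Here the parasites carry a stable luciferase gene and grow inside erythrocytes in Albumax-based RPMI medium with compound for one erythrocytic cycle. Activity is scored as loss of luminescent signal.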
Large screens that a line does not name were inactive; ! = a repeat was not active. Calls come from the whole dose curve; as a rule, active = well fitted curve in the direction sought with a large enough effect; inconclusive = small, poorly fitted or top-dose-only effect, or another doubt; inactive = no such curve, though single readings can be large; an effect the other way counts as inactive or inconclusive.

CNC(=S)N(CCc1c(C)[nH]c2ccc(Cl)cc12)Cc1cc(OC)c(OC)c(OC)c1	HCV inh inconclusive, Pf growth 96h inconclusive, Pf growth 48h inconclusive
Cc1ccc(OCC(=O)Nc2sc3c(c2C#N)CCC3)cc1	none
CCc1ccc(N2C(=O)NC(=O)C(CCc3ccncc3)(CCc3ccncc3)C2=O)cc1	Pf growth 48h inconclusive
COc1cc(NC(=O)COc2ccccc2Cl)ccc1NC(=O)c1cccs1	HCV inh 1.12µM
CCC1=C(OC(=O)N(CC)CC)N2C(=O)OC(=NCC3CC3)[C@]2(Cc2ccccc2)[C@H]2C1=CC[C@H]1C(=O)N(c3ccccc3)C(=O)[C@H]12	HCV inh inconclusive, Pf growth 96h 2.9µM, Pf growth 48h 2.6µM
COc1ccc(NC(=O)CN(Cc2ccco2)Cc2ccco2)cc1S(=O)(=O)N1CCCCC1	HCV inh inconclusive, Pf growth 48h inconclusive
COc1ccc(CCN(C)Cc2c(O)ccc3ccccc23)cc1OC	none
Oc1ccc(Nc2nc(NCC3CCCO3)c3ccccc3n2)cc1 (stereo not given)	Pf growth 48h 1.7µM
Cc1ccc(Nc2nc(N)nc(CN3CCN(Cc4ccc5c(c4)OCO5)CC3)n2)c(C)c1	HCV inh inconclusive, Pf growth 96h inconclusive, Pf growth 48h 11.7µM
FC(F)Oc1ccc(NC(=S)NCc2ccccc2)cc1	none
COc1ccc(-c2noc(CCC(=O)Nc3ccc4c(c3)OCCO4)n2)cc1	HCV inh inconclusive, Pf growth 96h 0.586µM
O=C(Cc1ccc(-n2cccc2)cc1)NC1CCCCCC1	Pf growth 96h 14.7µM
Cc1ccc(Nc2nc(N)nc(CN3CCN(Cc4ccc5c(c4)OCO5)CC3)n2)cc1C	HCV inh inconclusive, Pf growth 48h inconclusive
On1onc2c3cc(-c4ccccc4)nc3ccc21	HCV inh 2.24µM, Pf growth 48h inconclusive (no result: Pf growth 96h)
CCOCCCN1CN(Cc2ccccc2)CNC1=S	Pf growth 96h inconclusive
CC(C)C(c1nnnn1C1CCCC1)N1CCCc2ccccc21 (stereo not given)	Pf growth 48h 13µM
CCN(c1ccccc1)S(=O)(=O)c1ccc(OC)c(NC(=O)Cc2ccc(OC)c(OC)c2)c1	HCV inh 6.3µM, Pf growth 96h inconclusive, Pf growth 48h inconclusive
O=c1[nH]c(-c2ccccn2)nc(C(F)(F)F)c1Br	Pf growth 96h 7.4µM, Pf growth 48h 5.9µM
COc1ccc([N+](=O)[O-])c(OC)c1C(=O)Nc1ccc(F)cc1F	none
CC[n+]1c(/C=C(\C)Nc2ccccc2)sc2ccccc21	Pf growth 48h 5.22µM
OCCCNc1c2ccccc2nc2ccccc12	HCV inh 11µM, Pf growth 48h 5.2µM
CCN(CC)S(=O)(=O)c1ccc(NC(=O)COC(=O)CNC(=O)C2CCCCC2)cc1	Pf growth 48h inconclusive
CCCCNS(=O)(=O)c1cccc(NC(=O)[C@@H]2O[C@H](CO)[C@H](O)[C@H](O)[C@H]2O)c1	none (no result: HCV inh, Pf growth 96h, Pf growth 48h)
CCOC(=O)C1=C(C)NC(=O)NC1c1ccc(Br)o1 (stereo not given)	none
O=C(c1ccc2c(c1)OCO2)C1CCCN(Cc2c(F)ccc(F)c2F)C1 (stereo not given)	Pf growth 96h inconclusive
CCOC(=O)c1nc(NNC(=O)c2ccc([N+](=O)[O-])cc2)sc1C	HCV inh inconclusive, Pf growth 96h 3.29µM, Pf growth 48h inconclusive
COc1ccc(-n2c(COc3ccc(Cl)cc3)nnc2SCc2ccc(C#N)cc2)cc1	HCV inh inconclusive, Pf growth 48h inconclusive (no result: Pf growth 96h)
COC(=O)c1c(C)nc2ccccc2c1C(=O)O	Pf growth 48h inconclusive
CCc1ccc(CN2CCCC(CCC(=O)N3CCN(c4ccccn4)CC3)C2)o1 (stereo not given)	Pf growth 96h inconclusive
O=C(NCc1nc2ccccc2[nH]1)C1=C[C@H](c2ccccc2)C[C@H](OCc2ccc(CO)cc2)O1	HCV inh inconclusive, Pf growth 96h 1.7µM, Pf growth 48h 1µM
CC(C)(C)Cc1c(-c2ccc(F)cc2)nc2ccc(Br)cn12	none (no result: HCV inh, Pf growth 96h, Pf growth 48h)
O=C(Cn1cc([N+](=O)[O-])nc1[N+](=O)[O-])N1CCN(c2ccccc2)CC1	Pf growth 48h 0.738µM
CCOc1ccc(C2CC(c3ccc(F)cc3)n3ncnc3N2)cc1 (stereo not given)	Pf growth 96h inconclusive
COc1ccc(CCC(=O)N/N=C/c2ccc3c(c2)OCO3)cc1	none (no result: Pf growth 96h, Pf growth 48h)
COc1ccc(N2CCN(c3ncnc4c3nnn4Cc3ccccc3Cl)CC2)cc1	Pf growth 96h 5.2µM
COc1ccc(-c2cc(C(F)(F)F)n3ncc(C(=O)N4CCCCC4c4cccnc4)c3n2)cc1 (stereo not given)	HCV inh inconclusive, Pf growth 48h 2.94µM
COc1ccccc1NC(=O)CSc1nc2sc(C)c(C)c2c(=O)n1C	HCV inh 10µM, Pf growth 96h inconclusive
CCOC(=O)C1(CC2CCCCO2)CCN(Cc2nccn2-c2cccc(C)c2)CC1 (stereo not given)	Pf growth 48h inconclusive
Cc1ncoc1C(=O)N1CCCC(N2CCN(c3cccc(C(F)(F)F)c3)CC2)C1 (stereo not given)	Pf growth 48h inconclusive
COC(=O)CN(C#N)c1nc(NCc2ccccc2)nc(OC)n1	Pf growth 96h inconclusive, Pf growth 48h 9.28µM
CN(C(=O)COc1cc(=O)n(C)c2ccccc12)c1ccc(Br)cc1	Pf growth 96h 10µM, Pf growth 48h inconclusive
CC(C)CN1CCC(=O)N([C@H](COc2ccccc2)c2ccccc2)CC1	Pf growth 96h inconclusive, Pf growth 48h inconclusive
CCc1ccc(/C=N/NC(=O)c2cc(C3CC3)nc3ccccc23)s1	HCV inh 8.9µM, Pf growth 96h inconclusive (no result: Pf growth 48h)
CN(C)Cc1nc2ccccc2c(=O)n1Cc1nc(C(C)(C)C)cs1	HCV inh inconclusive, Pf growth 48h 13µM
CN(C)c1nc(N)c([N+](=O)[O-])c(NCCO)n1	none
COc1ccc(CCNC(=O)CN2C(=O)c3cccc4cccc(c34)C2=O)cc1OC	Pf growth 96h 10µM
Cc1ccc(OCc2nnc(SCC(=O)O)n2-c2ccccc2)cc1	none (no result: Pf growth 96h, Pf growth 48h)
CN1CCN(Cc2nc3ccccc3c(=O)n2Cc2nc(-c3ccccc3F)cs2)CC1	HCV inh inconclusive, Pf growth 96h inconclusive, Pf growth 48h inconclusive
COC(=O)c1sccc1NC(=S)N1CCCC(C)C1 (stereo not given)	Pf growth 96h inconclusive, Pf growth 48h 12µM
COc1ccccc1NC(=O)CSC1=NC(=O)C(NC(C)=O)C(=O)N1 (stereo not given)	Pf growth 96h 0.83µM
Cc1sc2nc(SCC(=O)NCCO)n(C)c(=O)c2c1C	Pf growth 96h 9.3µM
COc1ccc(C(C)(O)c2nc(-c3cccc(F)c3)cs2)cc1 (stereo not given)	none (no result: HCV inh, Pf growth 96h, Pf growth 48h)
CCOc1ccc(CCNC(=O)c2cc(-c3ccccc3)c(N3CCOCC3)s2)cc1OCC	HCV inh inconclusive, AMA1-RON2 inh inconclusive, Pf growth 48h inconclusive
Cc1ccc(C)c(C(O)c2ncc(-c3ccc(Cl)cc3)[nH]2)c1 (stereo not given)	none (no result: HCV inh, Pf growth 96h, Pf growth 48h)
O=S(=O)(c1ccc(F)cc1)N1CCN(C(=S)NCCc2ccccc2)CC1	Pf growth 96h inconclusive, Pf growth 48h 1.9µM
CCN1/C(=C/c2ccc3cc(C)ccc3[n+]2CC)Sc2ccccc21	HCV inh 1.6µM, Pf growth 48h 0.59µM
COc1cc(/C=C2/NC(=O)N(CC(=O)Nc3cccc(C)c3)C2=O)ccc1OCC(N)=O	HCV inh 10µM, Pf growth 48h inconclusive
COc1ccc(CC(=O)Nc2cc(S(=O)(=O)N3CCCC3)ccc2Cl)c(OC)c1	HCV inh inconclusive, Pf growth 96h 15µM, Pf growth 48h inconclusive
CCC(=O)/C=C1/Sc2ccc(OC)cc2N1CC	HCV inh inconclusive, Pf growth 48h inconclusive
CCCCNc1c(-c2ccc(SC3CCCCC3)cc2)nc2ccccn12	HCV inh inconclusive, Pf growth 96h inconclusive, Pf growth 48h inconclusive
CC(C)OCCCn1c(=O)c2ccccc2n2c(CCC(=O)NC3CCN(Cc4ccccc4)CC3)nnc12	HCV inh inconclusive, Pf growth 96h 15µM, Pf growth 48h inconclusive
CC(C)CN(C(=O)c1cccc(Cl)c1)c1c(N)n(Cc2ccccc2)c(=O)[nH]c1=O	Pf growth 96h inconclusive, Pf growth 48h inconclusive
CC1=CC(C)(C)Nc2ccc(OC(=O)CN3C(=O)c4cccc5cccc(c45)C3=O)cc21	HCV inh inconclusive, Pf growth 96h inconclusive, AMA1-RON2 inh inconclusive, Pf growth 48h 7.38µM
CCn1c(O)c(N=Nc2ccc3ccccc3n2)c2ccccc21	HCV inh inconclusive
